Among the data in paper PMC7862700, “An all-to-all approach to the identification of sequence-specific readers for epigenetic DNA modifications on cytosine” are binding signal values, retold here.

Holding throughout (test): DAPPL (digital affinity profiling via proximity ligation, sequencing); 10 mM Tris-HCl pH 7.5, 50 mM NaCl, 1 mM DTT, 4% glycerol, room temperature, 30 min; GST-TFs on glutathione beads, 16-mer random dsDNA library, 0.1% formaldehyde crosslink after washing; high values mean tight binding
Common to all, as to conditions: protein: recombinant; tags: N-terminal GST; dsDNA, one strand shown

In assay [1] the target is T1, FLI1 (Homo sapiens, UniProt Q01543 1-452).
T1 sequence: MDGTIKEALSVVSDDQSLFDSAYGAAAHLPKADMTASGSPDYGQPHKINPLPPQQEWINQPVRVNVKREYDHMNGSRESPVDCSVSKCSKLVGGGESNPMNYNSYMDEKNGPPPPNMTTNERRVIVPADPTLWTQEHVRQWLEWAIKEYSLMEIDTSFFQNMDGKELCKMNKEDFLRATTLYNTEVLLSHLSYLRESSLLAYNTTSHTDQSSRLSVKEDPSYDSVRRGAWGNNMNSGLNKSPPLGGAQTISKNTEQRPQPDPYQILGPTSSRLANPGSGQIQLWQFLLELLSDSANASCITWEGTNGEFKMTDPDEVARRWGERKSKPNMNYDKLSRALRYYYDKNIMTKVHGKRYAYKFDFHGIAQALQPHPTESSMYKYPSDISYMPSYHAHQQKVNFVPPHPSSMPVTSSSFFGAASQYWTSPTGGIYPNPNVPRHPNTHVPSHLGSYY
An outline of the steps:
(§1)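 Binding signal is each hexamer's read frequency for a factor divided by its frequency in the tag-only sample. The factors were GST-fused human transcription factors from yeast, captured on glutathione beads, DNA-barcoded and pooled with that sample. Pools were incubated with 200 nmole of a random double-stranded 16-mer DNA library in Tris/NaCl/DTT/glycerol buffer at room temperature for 30 min, then washed, crosslinked with 0.1% formaldehyde, proximity-ligated with BsaI/T4 ligase (1 h, 37 °C), PCR-amplified and sequenced on an Illumina NextSeq500.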

The target in assay [2] is T2, ELK1 (Homo sapiens, UniProt P19419 1-428).
T2 sequence: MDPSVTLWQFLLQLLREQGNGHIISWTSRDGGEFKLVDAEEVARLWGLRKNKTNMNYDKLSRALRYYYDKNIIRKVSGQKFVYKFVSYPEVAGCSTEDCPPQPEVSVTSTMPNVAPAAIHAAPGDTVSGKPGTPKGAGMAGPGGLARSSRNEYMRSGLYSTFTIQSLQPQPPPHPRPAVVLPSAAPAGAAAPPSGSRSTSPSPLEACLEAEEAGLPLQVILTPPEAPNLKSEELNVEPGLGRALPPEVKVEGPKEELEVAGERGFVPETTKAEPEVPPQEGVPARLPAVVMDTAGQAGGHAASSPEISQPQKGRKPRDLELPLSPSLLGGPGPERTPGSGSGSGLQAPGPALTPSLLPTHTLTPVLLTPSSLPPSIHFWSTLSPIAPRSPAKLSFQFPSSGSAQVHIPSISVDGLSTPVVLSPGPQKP
An outline of the steps: as §1

For assay [3], the target named is T3, GABPA (Homo sapiens, UniProt Q06546 1-454).
T3 sequence: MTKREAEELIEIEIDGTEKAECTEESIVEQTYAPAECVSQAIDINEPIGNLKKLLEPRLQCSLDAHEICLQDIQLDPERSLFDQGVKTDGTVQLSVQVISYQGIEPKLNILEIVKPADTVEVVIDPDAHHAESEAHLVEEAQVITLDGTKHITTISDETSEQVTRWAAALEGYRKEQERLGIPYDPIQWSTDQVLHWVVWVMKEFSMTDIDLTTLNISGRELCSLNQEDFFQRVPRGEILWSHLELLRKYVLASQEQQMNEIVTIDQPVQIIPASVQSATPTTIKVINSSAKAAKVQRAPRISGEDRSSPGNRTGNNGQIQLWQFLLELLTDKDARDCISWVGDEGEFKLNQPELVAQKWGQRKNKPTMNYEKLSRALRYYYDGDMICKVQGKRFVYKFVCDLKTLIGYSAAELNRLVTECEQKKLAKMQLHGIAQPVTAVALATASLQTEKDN
A digest of the protocol:
as §1

Assay [4] has as its target T4, ERG (Homo sapiens, UniProt P11308 1-479).
T4 sequence: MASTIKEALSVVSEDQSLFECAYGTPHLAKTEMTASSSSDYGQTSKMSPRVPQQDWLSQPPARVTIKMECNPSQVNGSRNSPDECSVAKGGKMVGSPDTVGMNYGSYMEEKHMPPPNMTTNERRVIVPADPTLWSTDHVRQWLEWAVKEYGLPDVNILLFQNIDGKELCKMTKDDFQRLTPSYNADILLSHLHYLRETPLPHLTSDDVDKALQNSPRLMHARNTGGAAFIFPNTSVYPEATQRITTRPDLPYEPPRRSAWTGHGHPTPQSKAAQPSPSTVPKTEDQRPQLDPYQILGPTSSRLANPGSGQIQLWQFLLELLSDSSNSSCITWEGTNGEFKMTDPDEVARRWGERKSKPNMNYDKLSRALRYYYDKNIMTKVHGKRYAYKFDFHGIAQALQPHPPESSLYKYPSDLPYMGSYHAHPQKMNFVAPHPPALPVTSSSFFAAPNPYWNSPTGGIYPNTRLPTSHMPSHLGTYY
An outline of the steps: as §1

Assay [5] concerns the target ELF1 (Homo sapiens, UniProt P32519 1-619). An outline of the steps:
as §1

Assay [6] has as its target T5, EHF (Homo sapiens, UniProt Q9NZC4 1-300).
T5 sequence: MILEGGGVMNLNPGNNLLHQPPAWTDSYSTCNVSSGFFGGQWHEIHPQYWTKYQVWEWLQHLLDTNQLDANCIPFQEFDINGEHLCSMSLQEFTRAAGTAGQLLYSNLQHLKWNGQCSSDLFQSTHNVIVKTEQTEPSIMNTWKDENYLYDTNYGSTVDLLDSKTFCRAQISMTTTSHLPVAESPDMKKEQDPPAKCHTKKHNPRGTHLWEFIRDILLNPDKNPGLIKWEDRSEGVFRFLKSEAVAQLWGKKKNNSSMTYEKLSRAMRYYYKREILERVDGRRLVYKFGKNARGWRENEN
An outline of the steps:
as §1

In assay [7] the target is SPI1 (Homo sapiens, UniProt P17947 1-270). An outline of the steps:
as §1

The target in assay [8] is SPIB (Homo sapiens, UniProt Q01892 1-262). An outline of the steps:
as §1

The target of assay [9] is T6, ELK3 (Homo sapiens, UniProt P41970 1-407).
T6 sequence: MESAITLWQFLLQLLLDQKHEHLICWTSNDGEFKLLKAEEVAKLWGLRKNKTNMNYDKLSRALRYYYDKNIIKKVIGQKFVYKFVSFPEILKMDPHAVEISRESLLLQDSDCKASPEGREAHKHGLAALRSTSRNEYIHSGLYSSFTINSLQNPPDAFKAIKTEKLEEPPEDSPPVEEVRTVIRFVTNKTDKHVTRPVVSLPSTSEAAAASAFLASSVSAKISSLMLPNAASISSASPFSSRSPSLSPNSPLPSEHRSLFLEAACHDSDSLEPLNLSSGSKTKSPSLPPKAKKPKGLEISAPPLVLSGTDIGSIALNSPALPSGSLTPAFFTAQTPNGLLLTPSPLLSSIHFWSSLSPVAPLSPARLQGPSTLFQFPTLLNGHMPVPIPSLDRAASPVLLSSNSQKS
An outline of the steps: as §1

Chain of ELF1 (P32519 whole entry): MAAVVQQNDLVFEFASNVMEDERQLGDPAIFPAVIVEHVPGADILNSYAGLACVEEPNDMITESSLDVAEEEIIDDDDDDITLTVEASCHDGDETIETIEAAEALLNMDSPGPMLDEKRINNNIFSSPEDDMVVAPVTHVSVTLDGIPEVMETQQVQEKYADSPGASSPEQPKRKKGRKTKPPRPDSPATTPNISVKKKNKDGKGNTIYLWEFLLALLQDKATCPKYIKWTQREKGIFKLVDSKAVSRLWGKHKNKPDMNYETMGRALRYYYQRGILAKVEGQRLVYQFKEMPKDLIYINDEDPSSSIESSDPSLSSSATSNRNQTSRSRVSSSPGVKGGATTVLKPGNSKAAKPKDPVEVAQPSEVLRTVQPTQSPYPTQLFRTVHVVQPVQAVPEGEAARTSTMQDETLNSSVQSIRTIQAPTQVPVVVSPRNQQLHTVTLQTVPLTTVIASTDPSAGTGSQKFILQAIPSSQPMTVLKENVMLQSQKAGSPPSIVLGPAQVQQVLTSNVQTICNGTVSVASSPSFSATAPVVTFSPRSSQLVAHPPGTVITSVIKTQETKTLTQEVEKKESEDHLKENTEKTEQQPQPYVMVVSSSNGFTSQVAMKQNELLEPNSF
Chain of SPIB (Q01892 whole entry): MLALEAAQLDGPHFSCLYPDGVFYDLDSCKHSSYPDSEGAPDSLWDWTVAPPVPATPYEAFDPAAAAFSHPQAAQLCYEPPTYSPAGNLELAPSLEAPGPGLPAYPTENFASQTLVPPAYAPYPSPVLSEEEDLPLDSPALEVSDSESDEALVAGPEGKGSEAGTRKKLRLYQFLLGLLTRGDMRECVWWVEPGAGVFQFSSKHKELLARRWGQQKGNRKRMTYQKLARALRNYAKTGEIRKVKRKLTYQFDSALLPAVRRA

For the sequence TCCTCG, the binding signal in [1] was 1.6 fold enrichment (6-mer frequency, TF over GST control); in [2], 1.33 fold enrichment (6-mer frequency, TF over GST control); in assay [3] it was 1.47 fold enrichment (6-mer frequency, TF over GST control); in [4], 1.42 fold enrichment (6-mer frequency, TF over GST control); in assay [5], 1.47 fold enrichment (6-mer frequency, TF over GST control); in assay [6], 1.56 fold enrichment (6-mer frequency, TF over GST control). For the same sequence, the binding signal in [7] is 1.46 fold enrichment (6-mer frequency, TF over GST control); in [8] it was 1.32 fold enrichment (6-mer frequency, TF over GST control); in [9], 1.49 fold enrichment (6-mer frequency, TF over GST control).
As for TTGCAT, the binding signal in assay [1] is 1.5 fold enrichment (6-mer frequency, TF over GST control); in assay [2] it was 1.43 fold enrichment (6-mer frequency, TF over GST control); in assay [3], 1.52 fold enrichment (6-mer frequency, TF over GST control); in [4], 1.37 fold enrichment (6-mer frequency, TF over GST control); in assay [5], 1.39 fold enrichment (6-mer frequency, TF over GST control); in [6] it was 1.4 fold enrichment (6-mer frequency, TF over GST control). The binding signal in assay [7] is 1.44 fold enrichment (6-mer frequency, TF over GST control); in assay [8], 1.38 fold enrichment (6-mer frequency, TF over GST control); in assay [9] it was 1.42 fold enrichment (6-mer frequency, TF over GST control).
With TGTTCC, the binding signal in assay [1] is 1.69 fold enrichment (6-mer frequency, TF over GST control); in [2] it was 1.61 fold enrichment (6-mer frequency, TF over GST control); in assay [3], 1.74 fold enrichment (6-mer frequency, TF over GST control); in [4] it was 1.68 fold enrichment (6-mer frequency, TF over GST control); in assay [5], 1.66 fold enrichment (6-mer frequency, TF over GST control); in assay [6] it was 1.83 fold enrichment (6-mer frequency, TF over GST control). Moreover, the binding signal was 1.81 fold enrichment (6-mer frequency, TF over GST control) in [7]; 1.8 fold enrichment (6-mer frequency, TF over GST control) in assay [8]; 1.5 fold enrichment (6-mer frequency, TF over GST control) in [9].
Turning to CTTATG, the binding signal in assay [1] is 1.52 fold enrichment (6-mer frequency, TF over GST control); in assay [2], 1.56 fold enrichment (6-mer frequency, TF over GST control); in assay [3], 1.4 fold enrichment (6-mer frequency, TF over GST control); in assay [4] it was 1.45 fold enrichment (6-mer frequency, TF over GST control); in assay [5], 1.38 fold enrichment (6-mer frequency, TF over GST control); in assay [6], 1.39 fold enrichment (6-mer frequency, TF over GST control). The binding signal in assay [7] was 1.45 fold enrichment (6-mer frequency, TF over GST control); in assay [8], 1.59 fold enrichment (6-mer frequency, TF over GST control); in assay [9] it was 1.46 fold enrichment (6-mer frequency, TF over GST control).
Regarding CATTTT, the binding signal in assay [1] was 1.24 fold enrichment (6-mer frequency, TF over GST control); in [2], 1.04 fold enrichment (6-mer frequency, TF over GST control); in assay [3], 1.23 fold enrichment (6-mer frequency, TF over GST control); in assay [4], 1.14 fold enrichment (6-mer frequency, TF over GST control); in assay [5] it was 1.18 fold enrichment (6-mer frequency, TF over GST control); in assay [6], 1.16 fold enrichment (6-mer frequency, TF over GST control). Also, the binding signal was 1.39 fold enrichment (6-mer frequency, TF over GST control) in [7]; 1.23 fold enrichment (6-mer frequency, TF over GST control) in [8]; 1.15 fold enrichment (6-mer frequency, TF over GST control) in assay [9].
Take TTAATG: the binding signal in assay [1] is 1.24 fold enrichment (6-mer frequency, TF over GST control); in [2], 1.27 fold enrichment (6-mer frequency, TF over GST control); in assay [3], 1.3 fold enrichment (6-mer frequency, TF over GST control); in [4] it was 1.14 fold enrichment (6-mer frequency, TF over GST control); in [5], 1.17 fold enrichment (6-mer frequency, TF over GST control); in assay [6], 1.19 fold enrichment (6-mer frequency, TF over GST control). Besides, the binding signal in assay [7] is 1.24 fold enrichment (6-mer frequency, TF over GST control); in [8] it was 1.2 fold enrichment (6-mer frequency, TF over GST control); in assay [9] it was 1.14 fold enrichment (6-mer frequency, TF over GST control).
On to AAATGT, for which the binding signal in assay [1] is 1.24 fold enrichment (6-mer frequency, TF over GST control); in assay [2], 1.19 fold enrichment (6-mer frequency, TF over GST control); in assay [3], 1.25 fold enrichment (6-mer frequency, TF over GST control); in [4], 1.31 fold enrichment (6-mer frequency, TF over GST control); in assay [5], 1.38 fold enrichment (6-mer frequency, TF over GST control); in assay [6], 1.32 fold enrichment (6-mer frequency, TF over GST control). Moreover, the binding signal in assay [7] is 1.26 fold enrichment (6-mer frequency, TF over GST control); in assay [8], 1.42 fold enrichment (6-mer frequency, TF over GST control); in assay [9], 1.37 fold enrichment (6-mer frequency, TF over GST control).
On to TTATGA, for which the binding signal in [1] was 1.15 fold enrichment (6-mer frequency, TF over GST control); in assay [2], 1.15 fold enrichment (6-mer frequency, TF over GST control); in [3] it was 1.22 fold enrichment (6-mer frequency, TF over GST control); in assay [4], 1.08 fold enrichment (6-mer frequency, TF over GST control); in assay [5] it was 1.19 fold enrichment (6-mer frequency, TF over GST control); in [6], 1.16 fold enrichment (6-mer frequency, TF over GST control). Also, the binding signal is 1.15 fold enrichment (6-mer frequency, TF over GST control) in assay [7]; 1.14 fold enrichment (6-mer frequency, TF over GST control) in assay [8]; 1.22 fold enrichment (6-mer frequency, TF over GST control) in [9].
